Data as given in PubChem BioAssay (NCI).
The panel holds about 83,000 compounds, 20% with a hit somewhere; the sample as a whole holds those more often.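 How to read the values: 0–100, growth inhibition (40 = 60% inhibited); 0, no net growth; -100 to 0, cell death (-40 = 40% of starting cells died; -100 = all dead).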 Values without a mark were called inactive. Active and inactive are the calls of the source. The calls were made as follows: active = growth percent below 10; inactive = the rest.

tested on: UACC-257 melanoma; assay: NCI-60 one-dose screen, 48 h (100 = growth as untreated, 0 = no growth, -100 = all killed); settings: 10 µM unless noted

SMILES | growth
O=C(NNC(=O)c1ccc(-n2cc(-c3ccccc3)nn2)cc1)Nc1ccccc1 | 103%
COc1ccc(-c2csc(N(C(=O)N3CCN(c4cc5c(cc4F)c(=O)c(C(=O)O)cn5C4CC4)CC3)c3ccccc3)n2)cc1 | 12.4%
O=Nc1c(-c2c(O)[nH]c3ncccc23)[nH]c2ccccc12 | 92.6%
CCN1CC(=O)N(/N=C2\C(=O)Nc3ccccc32)C1=S | 103%
O=C1CC(N2C(=O)/C(=C/C(Cl)=C\c3ccc([N+](=O)[O-])cc3)SC2=S)C(=O)N1c1ccc(Cl)cc1 (stereo not given) | 57.8%
CN(C)C1CCN(Cc2ccc(NC(=O)c3cncc(C#Cc4cnc(N)c5ncccc45)c3)cc2C(F)(F)F)CC1 | 15.5%
Cn1cc(-c2nonc2-c2c[nH]c3ccc(Br)cc23)c2cc(Br)ccc21 | 66.8%
C[C@@H]1CCC[C@H]1CC(N)C(=O)O (stereo not given in full) | 106%
S=C(Nc1ccc(-c2nc(N3CCOCC3)c3cccn3n2)cc1)Nc1cccnc1 | 50.9%
O=C(CN1C(=O)CCC1=O)Nc1ncc(Cc2ccc(F)cc2)s1 | 98.5%
CN1CCN(C(=O)OCc2ccc3c(Cl)cc(Cl)c(O)c3n2)CC1 | 89.3%
O=C(O)[C@@H]1c2ccccc2-c2ccccc2[C@H]1C(=O)O | 80.6%
Clc1ccc(Sc2cnc(-c3ccccc3)o2)cc1 | 93.6%
C=C(C)[C@@H]1CC[C@]2(C(=O)NCC#CCN3CCN(C)CC3)CC[C@]3(C)[C@H](CC[C@@H]4[C@@](C)(CCC#N)[C@H](C(=C)C)CC[C@]43C)[C@@H]12 | 56.7%
Cc1ccc(/C=N/Nc2nc(Nc3ccccc3)nc(-n3nc(C)cc3C)n2)cc1 | 54.2%
COc1ccc(/C(C)=C(/c2ccc(OCCCN(C)C)cc2)c2ccc(OC(=O)Cc3ccccc3)cc2)cc1 | 82.1%
CCOC(=O)C1=C(NC)OCC1=O | 92.5%
C#CCOc1ccc2ncnc(Nc3cccc(NC(=O)C=C)c3)c2c1 | 69.5%
COc1cc(-n2cc(-c3cc(O)c(C/C=C(\C)CCC=C(C)C)c(O)c3)nn2)cc2c1O[C@]1(C)CC[C@@H](O)C(C)(C)[C@H]1C2 | 27.4%
N#C/C(=C\c1ccc(Br)cc1)n1nnc2ccc(F)cc21 | 6.2% (active)

SMILES | growth
CCN(CC)CCNC(=O)c1cn2ncnc(Oc3ccc(NC(=O)Nc4ccc(Cl)c(C(F)(F)F)c4)c(F)c3)c2c1C | -57.4% (active)
Cc1nc(N2CCOCC2)sc1S(N)(=O)=O | 97.4%
CC(=O)N(N=Nc1ccccc1)c1cccc2ccccc12 | 103%
Cc1ccc(-c2nc(N3CCNCC3)c3oc(-c4ccccc4)nc3n2)cc1 | 91.2%
Cc1cc2c(O)c(-c3cc(Cl)ccc3Cl)c3sc(=O)oc3c2cc1C | 60.8%
N=C(N)c1ccc(-c2ccc(-c3cc(Cl)cc(Cl)c3)o2)o1 | -73% (active)
CC1=Nc2cnc(Nc3ccc(OCCN4CCCCC4)cc3)nc2Nc2ccccc21 | 87.6%
Cc1cccnc1NC(=S)Nc1ncccc1C | 116%
CN1C(=O)/C(=C/c2ccc(C(=O)Nc3ncc(Cc4ccc(Cl)cc4)s3)cc2)SC1=S | 67.1%
COc1ccc(-c2nnc3n(C)c(=O)c4ccccc4n23)cc1N | 49.8%
CC1=C(CCC(C)N(C)Cc2ccc(OCCCN3CCCC3)cc2)C(C)(C)CCC1 (stereo not given) | -74.3% (active)
CCCc1cc(NC)nc(S(=O)(=O)CC)n1 | 106%
Cc1cccc(Cl)c1NC(=O)c1ccc2nc(NC(=O)NCCN(C)C)sc2c1 | 86.1%
O=c1oc2ccccc2cc1C1=NN=C(SCc2ccccc2)SC1 | 110%
CC1(c2ccccc2O)NN=C(/N=C/c2cccc([N+](=O)[O-])c2)N1C(Cc1c[nH]c2ccccc12)C(=O)O (stereo not given) | 90.6%
CC(O)c1cnc(/C=C2\SC(=S)N(Cc3ccccc3)C2=O)s1 (stereo not given) | 72.8%
Cc1ccc(CNc2ccc(Cl)cc2NCc2ccc(C)c(O)c2)cc1O | 46.2%
NC(=O)c1c(NC(=O)c2ccccc2)sc2c1CCC(=O)C2 | 4.86% (active)
CCn1c(=S)sc2c(Nc3ccc(F)cc3)nc(-c3cccnc3)nc21 | 78.9%
COc1cc(C(=O)n2nc(N3CCN(C)CC3)c3cc(N)ccc32)cc(OC)c1OC | 85.3%

tested on: M14 melanoma; assay: as above; settings: 10 µM unless noted

SMILES | growth
O=C(NNC(=O)c1ccc(-n2cc(-c3ccccc3)nn2)cc1)Nc1ccccc1 | 97.6%
COc1ccc(-c2csc(N(C(=O)N3CCN(c4cc5c(cc4F)c(=O)c(C(=O)O)cn5C4CC4)CC3)c3ccccc3)n2)cc1 | 26.6%
O=Nc1c(-c2c(O)[nH]c3ncccc23)[nH]c2ccccc12 | 56.4%
CCN1CC(=O)N(/N=C2\C(=O)Nc3ccccc32)C1=S | 86%
O=C1CC(N2C(=O)/C(=C/C(Cl)=C\c3ccc([N+](=O)[O-])cc3)SC2=S)C(=O)N1c1ccc(Cl)cc1 (stereo not given) | 23.9%
CN(C)C1CCN(Cc2ccc(NC(=O)c3cncc(C#Cc4cnc(N)c5ncccc45)c3)cc2C(F)(F)F)CC1 | -73.6% (active)
Cn1cc(-c2nonc2-c2c[nH]c3ccc(Br)cc23)c2cc(Br)ccc21 | 42.7%
C[C@@H]1CCC[C@H]1CC(N)C(=O)O (stereo not given in full) | 98.8%
S=C(Nc1ccc(-c2nc(N3CCOCC3)c3cccn3n2)cc1)Nc1cccnc1 | 32.1%
O=C(CN1C(=O)CCC1=O)Nc1ncc(Cc2ccc(F)cc2)s1 | 103%
CN1CCN(C(=O)OCc2ccc3c(Cl)cc(Cl)c(O)c3n2)CC1 | 55.4%
O=C(O)[C@@H]1c2ccccc2-c2ccccc2[C@H]1C(=O)O | 92.5%
Clc1ccc(Sc2cnc(-c3ccccc3)o2)cc1 | 107%
C=C(C)[C@@H]1CC[C@]2(C(=O)NCC#CCN3CCN(C)CC3)CC[C@]3(C)[C@H](CC[C@@H]4[C@@](C)(CCC#N)[C@H](C(=C)C)CC[C@]43C)[C@@H]12 | 5.09% (active)
Cc1ccc(/C=N/Nc2nc(Nc3ccccc3)nc(-n3nc(C)cc3C)n2)cc1 | 42.9%
COc1ccc(/C(C)=C(/c2ccc(OCCCN(C)C)cc2)c2ccc(OC(=O)Cc3ccccc3)cc2)cc1 | -19.6% (active)
CCOC(=O)C1=C(NC)OCC1=O | 102%
C#CCOc1ccc2ncnc(Nc3cccc(NC(=O)C=C)c3)c2c1 | 62.8%
COc1cc(-n2cc(-c3cc(O)c(C/C=C(\C)CCC=C(C)C)c(O)c3)nn2)cc2c1O[C@]1(C)CC[C@@H](O)C(C)(C)[C@H]1C2 | -17.5% (active)
N#C/C(=C\c1ccc(Br)cc1)n1nnc2ccc(F)cc21 | -42.3% (active)

SMILES | growth
CCN(CC)CCNC(=O)c1cn2ncnc(Oc3ccc(NC(=O)Nc4ccc(Cl)c(C(F)(F)F)c4)c(F)c3)c2c1C | -83.2% (active)
Cc1nc(N2CCOCC2)sc1S(N)(=O)=O | 103%
CC(=O)N(N=Nc1ccccc1)c1cccc2ccccc12 | 90.9%
Cc1ccc(-c2nc(N3CCNCC3)c3oc(-c4ccccc4)nc3n2)cc1 | -92.3% (active)
Cc1cc2c(O)c(-c3cc(Cl)ccc3Cl)c3sc(=O)oc3c2cc1C | 81.1%
N=C(N)c1ccc(-c2ccc(-c3cc(Cl)cc(Cl)c3)o2)o1 | -54.1% (active)
CC1=Nc2cnc(Nc3ccc(OCCN4CCCCC4)cc3)nc2Nc2ccccc21 | 50.6%
Cc1cccnc1NC(=S)Nc1ncccc1C | 102%
CN1C(=O)/C(=C/c2ccc(C(=O)Nc3ncc(Cc4ccc(Cl)cc4)s3)cc2)SC1=S | 16.3%
COc1ccc(-c2nnc3n(C)c(=O)c4ccccc4n23)cc1N | 13.6%
CC1=C(CCC(C)N(C)Cc2ccc(OCCCN3CCCC3)cc2)C(C)(C)CCC1 (stereo not given) | -77.2% (active)
CCCc1cc(NC)nc(S(=O)(=O)CC)n1 | 99.8%
Cc1cccc(Cl)c1NC(=O)c1ccc2nc(NC(=O)NCCN(C)C)sc2c1 | 90.5%
O=c1oc2ccccc2cc1C1=NN=C(SCc2ccccc2)SC1 | 95.7%
CC1(c2ccccc2O)NN=C(/N=C/c2cccc([N+](=O)[O-])c2)N1C(Cc1c[nH]c2ccccc12)C(=O)O (stereo not given) | 92%
CC(O)c1cnc(/C=C2\SC(=S)N(Cc3ccccc3)C2=O)s1 (stereo not given) | 66.5%
Cc1ccc(CNc2ccc(Cl)cc2NCc2ccc(C)c(O)c2)cc1O | 25.3%
NC(=O)c1c(NC(=O)c2ccccc2)sc2c1CCC(=O)C2 | 20.9%
CCn1c(=S)sc2c(Nc3ccc(F)cc3)nc(-c3cccnc3)nc21 | 74.1%
COc1cc(C(=O)n2nc(N3CCN(C)CC3)c3cc(N)ccc32)cc(OC)c1OC | 2.63% (active)
